# Reference: PubChem BioAssay AID1224921 (Broad Institute, 2016)
# About 350 (25%) of roughly 1,400 compounds were called active. Roughly 2% stayed inconclusive and do not appear here. A selection follows. Results with a measured potency or affinity are listed apart. Values without a mark were called inactive. No rule for the calls is given here.
# Test: C. difficile growth inhibition, confirmation, 4-point retest (AID 1224921);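 also: plate controls were DMSO wells for no effect and levofloxacin 16 µg/mL wells for full effect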
# Conditions: Clostridioides difficile clinical isolate growth, OD600, 24 h, active compounds read low; at 30 µM unless noted
row,Structure (SMILES),max activity
1,CNC[C@@H]1Oc2cc(-c3cccnc3)ccc2S(=O)(=O)N([C@@H](C)CO)C[C@H]1C,-5.58% [at 1.95 µM]
2,COc1ccc(-c2cnc3c(c2)C(=O)N([C@H](C)CO)C[C@H](C)[C@H](CN(C)C(=O)Nc2ccc(F)cc2)O3)cc1,13.9%
3,Cc1ccc(-c2ccc3c(c2)O[C@H](CN(C)Cc2ccncc2)[C@H](C)CN([C@@H](C)CO)S3(=O)=O)cc1,37.3%
4,CCS(=O)(=O)Nc1ccc2c(c1)C(=O)N(C)C[C@@H](OC)[C@@H](C)CN(CC1CCCC1)[C@H](C)CO2,10.5%
5,C[C@H](CO)N1C[C@H](C)[C@@H](CN(C)Cc2ccncc2)Oc2cc(C3=CCCCC3)ccc2S1(=O)=O,25.5% [at 28.5 µM]
6,O=C(C[C@@H]1C[C@@H]2c3cc(NC(=O)CC4CC4)ccc3O[C@@H]2[C@@H](CO)O1)NCc1cc(F)ccc1F,18.5%
7,CO[C@@H]1CN(C)C(=O)c2cc(NC(=O)C3CCC3)ccc2OC[C@@H](C)N(Cc2ccncc2)C[C@@H]1C,-8.85% [at 8 µM]
8,C[C@H]1CN([C@@H](C)CO)S(=O)(=O)c2ccc(-c3ccccc3F)cc2O[C@@H]1CN(C)Cc1cccnc1,16.6%
9,CO[C@@H]1CN(C)C(=O)c2ccc(NC(=O)c3ccc(Oc4ccccc4)cc3)cc2OC[C@@H](C)N(C(C)=O)C[C@H]1C,-13.9% [at 2.1 µM]
10,O=C(C[C@@H]1C=C[C@@H](NC(=O)c2cccc(F)c2)[C@H](CO)O1)Nc1nccs1,13.9%
11,COc1ccc(S(=O)(=O)Nc2ccc3c(c2)C(=O)N([C@@H](C)CO)C[C@@H](C)[C@@H](CN(C)C(=O)CCC(F)(F)F)OCCCC[C@H](C)O3)cc1,-14.1% [at 8 µM]
12,CO[C@H]1CN(C)C(=O)c2cc(NS(=O)(=O)c3cccc(F)c3)ccc2OC[C@@H](C)N(Cc2cc(F)ccc2F)C[C@H]1C,-7.98% [at 1.95 µM]
13,C[C@H](CO)N1C[C@H](C)[C@@H](CN(C)Cc2cccnc2)Oc2cc(C#CC3CCCC3)ccc2S1(=O)=O,41.2%
14,CO[C@@H]1CN(C)C(=O)c2cc(NS(=O)(=O)c3ccc(Cl)cc3)ccc2OC[C@H](C)N(C(=O)NC(C)C)C[C@H]1C,-5.33% [at 8 µM]
15,CCCN1C[C@H](C)[C@@H](OC)CN(C)C(=O)c2cc(NC(=O)c3cccc(OC)c3)ccc2OC[C@@H]1C,12.1%
16,CO[C@H]1CN(C)C(=O)c2ccc(NC(C)=O)cc2OC[C@H](C)N(Cc2cccc(F)c2)C[C@H]1C,-6.29% [at 1.95 µM]
17,CCC(=O)Nc1ccc2c(c1)C(=O)N(C)C[C@H](OC)[C@@H](C)CN(C(=O)CN1CCOCC1)[C@@H](C)CO2,-6.29% [at 0.5 µM]
18,CCCC#Cc1ccc([C@@H]2[C@@H](CO)N(S(=O)(=O)c3cccc(F)c3)[C@H]2C#N)cc1,12.2% [at 1.95 µM]
19,CCC(=O)Nc1ccc2c(c1)OC[C@@H](C)N(C(=O)CC)C[C@@H](C)[C@@H](OC)CN(C)C2=O,3.79% [at 0.5 µM]
20,C[C@H](CO)N1C[C@H](C)[C@H](CN(C)Cc2cccnc2)Oc2cc(C#CC3CCCC3)ccc2S1(=O)=O,20.9%

row,Structure (SMILES),max activity
1,COc1ccc(NC(=O)Nc2cccc3c2O[C@H](CN(C)C(=O)NC2CCCCC2)[C@@H](C)CN([C@@H](C)CO)C3=O)cc1,7.95%
2,CO[C@@H]1CN(C)C(=O)c2cc(NC(=O)c3ccccc3)ccc2OC[C@H](C)N(C)C[C@@H]1C,18.3%
3,CN(C)C(=O)C[C@H]1CC[C@H](NC(=O)C2CCOCC2)[C@@H](CO)O1,-6%
4,COCC(=O)N1C[C@@H](C)[C@@H](OC)CN(C)C(=O)c2ccc(NC(=O)NC(C)C)cc2OC[C@@H]1C,17.9%
5,CCCC(=O)Nc1ccc2c(c1)C(=O)N(C)C[C@H](OC)[C@H](C)CN(Cc1ccccc1)[C@@H](C)CO2,25.4%
6,COCC(=O)Nc1ccc2c(c1)OC[C@@H](C)N(Cc1ccccc1OC)C[C@@H](C)[C@@H](OC)CN(C)C2=O,16.6%
7,CO[C@@H]1CN(C)C(=O)c2ccc(NC(C)=O)cc2OC[C@H](C)N(Cc2cccc(F)c2)C[C@H]1C,17.2%
8,C[C@H]1CN([C@@H](C)CO)C(=O)c2c(c3ccccc3n2C)-c2ccccc2CO[C@H]1CN(C)Cc1cccc(C(=O)O)c1,-5.44% [at 0.5 µM]
9,COc1ccc(-c2ccc([C@@H]3[C@@H](C#N)N(C(=O)C4CCCC4)[C@H]3CO)cc2)cc1,25.6%
10,C/C=C/c1ccc2c(c1)O[C@@H](CN(C)C(=O)Cc1ccncc1)[C@H](C)CN([C@@H](C)CO)S2(=O)=O,11.6%
11,C[C@@H]1CN([C@H](C)CO)S(=O)(=O)c2ccc(C#CC3CC3)cc2O[C@H]1CN(C)Cc1ccccc1F,11.3% [at 1.95 µM]
12,COCC(=O)Nc1ccc2c(c1)OC[C@@H](C)N(Cc1ccccc1)C[C@@H](C)[C@@H](OC)CN(C)C2=O,-9.27% [at 1.95 µM]
13,CCCNC(=O)Nc1ccc2c(c1)C(=O)N(C)C[C@@H](OC)[C@H](C)CN(Cc1ccccc1)[C@@H](C)CO2,16.6%
14,COc1cccc(C#Cc2ccc3c(c2)O[C@@H](CN(C)C)[C@@H](C)CN([C@H](C)CO)S3(=O)=O)c1,29.6%
15,CC(C)CC#Cc1ccc2c(c1)O[C@@H](CN(C)Cc1cccnc1)[C@@H](C)CN([C@@H](C)CO)S2(=O)=O,22.6%
16,O=C(C[C@@H]1C[C@H]2c3cc(NC(=O)Nc4ccc(C(F)(F)F)cc4)ccc3O[C@H]2[C@@H](CO)O1)NCCc1ccccc1,46.3%
17,COc1ccc(-c2ccc([C@@H]3[C@@H](C#N)N(C(=O)c4cccc(F)c4)[C@H]3CO)cc2)cc1,19.5%
18,COc1ccc(C#Cc2ccc3c(c2)O[C@@H](CN(C)C)[C@H](C)CN([C@H](C)CO)S3(=O)=O)cc1,12.4% [at 8 µM]
19,CCC(=O)Nc1ccc2c(c1)OC[C@@H](C)N(CC1CCCCC1)C[C@@H](C)[C@@H](OC)CN(C)C2=O,-9.08% [at 8 µM]
20,COc1cccc(NC(=O)N[C@H]2C=C[C@H](CC(=O)Nc3ccc(-c4ccccc4)cc3)O[C@@H]2CO)c1,43%

row,Structure (SMILES),max activity
1,C[C@H]1CN([C@@H](C)CO)S(=O)(=O)c2ccc(C3=CCCCC3)cc2O[C@H]1CN(C)Cc1ccncc1,40.6%
2,C[C@H]1CN([C@@H](C)CO)C(=O)c2cc(/C=C/c3ccccc3)cnc2O[C@@H]1CN(C)C(=O)CN(C)C,-3.88% [at 0.5 µM]
3,C[C@H](CO)N1C[C@H](C)[C@@H](CN(C)Cc2cccnc2)Oc2cc(C3=CCCCC3)ccc2S1(=O)=O,29%
4,N#C[C@@H]1[C@@H](c2ccc(C#Cc3ccccc3F)cc2)[C@H](CO)N1C(=O)C1CCCCC1,38.8%
5,C[C@@H]1CN([C@@H](C)CO)C(=O)c2c(c3ccccc3n2C)-c2ccccc2CO[C@H]1CN(C)S(=O)(=O)c1cccc(C#N)c1,31.4%
6,O=C(C[C@@H]1C[C@H]2c3cc(NC(=O)Nc4ccc(C(F)(F)F)cc4)ccc3O[C@H]2[C@@H](CO)O1)NCc1ccc(Cl)cc1,-9.79% [at 8 µM]
7,C[C@@H]1CN([C@H](C)CO)S(=O)(=O)c2ccc(C3=CCCCC3)cc2O[C@H]1CN(C)Cc1ccncc1,-20.4% [at 1.95 µM]
8,CN1C(=O)c2cc(NC(=O)c3ccc(C(F)(F)F)cc3)ccc2OC[C@H]2O[C@H](CC(=O)NCc3ccc4c(c3)OCO4)CC[C@H]21,-12.1% [at 0.5 µM]
9,C[C@@H]1CN([C@@H](C)CO)C(=O)c2cc(C#C[C@@H](C)O)cnc2O[C@@H]1CN(C)Cc1ccc(-c2ccccc2)cc1,27.9%
10,CCCNC(=O)[C@@H]1[C@@H](CO)[C@@H]2Cn3c(cccc3=O)[C@H]1N2C(=O)NCCC,-6.96%
11,CO[C@@H]1CN(C)C(=O)c2cc(NC(=O)Nc3cccc(Cl)c3)ccc2OC[C@H](C)N(C(=O)Nc2c(C)noc2C)C[C@H]1C,-9.85%
12,COC(=O)[C@H]1[C@H](CO)[C@H]2Cn3c(ccc(-c4cccc(F)c4)c3=O)[C@H]2N1S(C)(=O)=O,23.4%
13,COC(=O)[C@@H]1[C@@H](CO)[C@@H]2Cn3c(ccc(-c4cccc(F)c4)c3=O)[C@@H]2N1C(C)=O,11.6% [at 8 µM]
14,COCC1CC(c2ccccc2)OC(c2ccc(NC(=O)CCCCCCC(=O)O)cc2)O1 (stereo not given),17.9%
15,C[C@@H]1CN([C@@H](C)CO)S(=O)(=O)c2ccc(/C=C/c3ccccc3)cc2O[C@@H]1CN(C)Cc1cccnc1,-27.8% [at 1.95 µM]
16,CC(C)CC#Cc1ccc2c(c1)O[C@H](CN(C)Cc1ccc(F)cc1)[C@H](C)CN([C@H](C)CO)S2(=O)=O,23.3% [at 8 µM]
17,C[C@@H]1CN([C@H](C)CO)S(=O)(=O)c2ccc(/C=C/c3ccccc3)cc2O[C@H]1CN(C)C,57%
18,C[C@H]1CN([C@@H](C)CO)S(=O)(=O)c2ccc(/C=C/c3ccccc3)cc2O[C@@H]1CN(C)C,16.2%
19,C[C@H]1CN([C@@H](C)CO)S(=O)(=O)c2ccc(/C=C/c3ccccc3)cc2O[C@@H]1CN(C)Cc1cccnc1,-24.8% [at 0.5 µM]
20,CC(C)CC#Cc1ccc2c(c1)O[C@H](CN(C)Cc1ccc(F)cc1)[C@@H](C)CN([C@@H](C)CO)S2(=O)=O,30.5% [at 1.95 µM]
